Assay results taken from PubChem BioAssay (NCI).
Compounds without any hit were thinned out: in the full panel of roughly 79,000, 15% have a hit. Active and inactive are the calls of the source. Rule as the data show it: active = growth inhibition above about 70%; inactive = the rest.

Assay: NCI Yeast Anticancer Drug Screen. Data for the rad50EPP+ strain (AID 151);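 also: 0% = growth of vehicle-treated control cultures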
Settings: S. cerevisiae rad50 mutant strain, active compounds read high
Description: Growth inhibition of yeast strains with defined genetic alterations is measured as a screen for potential anti-cancer activity. Selected strains with alterations in DNA damage repair or cell cycle control were exposed to compounds and growth inhibition was measured relative to vehicle treated controls. The strain used in this assay is rad50EPP+

Measured: growth inhibition

C=Cc1c(C)c(O)cc2c1-c1ccc(O)c(C)c1CC2
inactive: at 1.2 µM 1% | at 3.7 µM 24% | at 11.0 µM 16% | at 33.0 µM 40%
active: at 100.0 µM 98%

CC1=Cc2ccc(C)cc2C(=O)C1=O
active: at 11.0 µM 71% | at 33.0 µM 95% | at 100.0 µM 99%
inactive: at 1.2 µM 34% | at 3.7 µM 54%

OC(c1ccc(Br)cc1)(c1cccs1)C1CC1 (stereo not given)
active: at 100.0 µM 91%
inactive: at 1.2 µM 3% | at 3.7 µM 35% | at 11.0 µM 27% | at 33.0 µM 17%

CNC(=O)OCc1c(COC(=O)NC)c(C)n(-c2ccc(Cl)c(Cl)c2)c1C
inactive: at 1.2 µM -23% | at 3.7 µM -19% | at 11.0 µM -25% | at 33.0 µM -18% | at 100.0 µM 65%

CCN(CC)c1ccc(N=Nc2cc(S(=O)(=O)O)ccc2O)c(O)c1
inactive: at 1.2 µM 8% | at 3.7 µM -8% | at 11.0 µM -19% | at 33.0 µM -23% | at 100.0 µM -46%

COc1ccc(C(=O)OCCc2ccccc2)cc1
inactive: at 1.2 µM 10% | at 3.7 µM 16% | at 11.0 µM 19% | at 33.0 µM 31% | at 100.0 µM 47%

CCCCOc1ccc(Nc2c3ccccc3nc3ccccc23)cc1
active: at 3.7 µM 71% | at 11.0 µM 91% | at 33.0 µM 94% | at 100.0 µM 78%
inactive: at 1.2 µM 13%

CN(C)CCNC(=O)c1cccc2nc3c(ccc4ccccc43)nc12
inactive: at 1.2 µM -3% | at 3.7 µM 1% | at 11.0 µM 15%
active: at 33.0 µM 75% | at 100.0 µM 96%
